The supplement of paper PMC7411054

Key:
Details in all cases: treatment time: 24 h
A549-GM130-SQSTM1 [1] = experiment: lowest phenotypically active concentration; higher = less potent
Outline: (§1)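 Phenotypic activity depended on meeting both a deviation and a reproducibility criterion. The fifteen gene-edited A549, HepG2 and WPMY1 reporter lines were treated at 0.3, 1, 3 or 9 µM for 24 h, four wells each, then imaged live with features normalised to solvent control wells. Deviation required ≥3 of 4 wells past the 95th percentile of control Euclidean distances, and reproducibility a median replicate Pearson correlation above the 95th percentile of non-replicates.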

HepG2-ACTB-RAB5A [2] = experiment: as above
Outline: as §1

HepG2-GM130-SQSTM1 [3] = experiment: as above
Outline: as §1

WPMY1-GM130-SQSTM1 [4] = experiment: as above
Outline: as §1

WPMY1-TP53BP1-CLTA [5] = experiment: as above
Outline: as §1

A549-ACTB-RAB5A = experiment: phenotypically active (imaging signature differs from DMSO and reproducible) at any of 0.3-9 uM (binary (1 = active, 0 = inactive)); higher = active
Outline: as §1

A549-CANX-COX4 = experiment: as above
Outline: as §1

A549-GM130-SQSTM1 [6] = experiment: as above
Outline: as §1

A549-TP53BP1-CLTA = experiment: as above
Outline: as §1

A549-TUBA1B-RELA = experiment: as above
Outline: as §1

HepG2-ACTB-RAB5A [7] = experiment: as above
Outline: as §1

HepG2-CANX-COX4 = experiment: as above
Outline: as §1

HepG2-GM130-SQSTM1 [8] = experiment: as above
Outline: as §1

HepG2-TP53BP1-CLTA = experiment: as above
Outline: as §1

HepG2-TUBA1B-RELA = experiment: as above
Outline: as §1

WPMY1-ACTB-RAB5A = experiment: as above
Outline: as §1

WPMY1-CANX-COX4 = experiment: as above
Outline: as §1

WPMY1-GM130-SQSTM1 [9] = experiment: as above
Outline: as §1

WPMY1-TP53BP1-CLTA [10] = experiment: as above
Outline: as §1

WPMY1-TUBA1B-RELA = experiment: as above
Outline: as §1

N#CC(C#N)=NNc1cccc(Cl)c1
3 µM: lowest phenotypically active concentration (WPMY1-TP53BP1-CLTA [5])
active: phenotypically active (A549-ACTB-RAB5A) 1 | phenotypically active (A549-CANX-COX4) 1 | phenotypically active (A549-GM130-SQSTM1 [6]) 1 | phenotypically active (A549-TP53BP1-CLTA) 1 | phenotypically active (A549-TUBA1B-RELA) 1 | phenotypically active (HepG2-ACTB-RAB5A [7]) 1 | phenotypically active (HepG2-CANX-COX4) 1 | phenotypically active (HepG2-GM130-SQSTM1 [8]) 1 | phenotypically active (HepG2-TP53BP1-CLTA) 1 | phenotypically active (HepG2-TUBA1B-RELA) 1 | phenotypically active (WPMY1-ACTB-RAB5A) 1 | phenotypically active (WPMY1-CANX-COX4) 1 | phenotypically active (WPMY1-GM130-SQSTM1 [9]) 1 | phenotypically active (WPMY1-TP53BP1-CLTA [10]) 1 | phenotypically active (WPMY1-TUBA1B-RELA) 1
9 µM: lowest phenotypically active concentration (A549-GM130-SQSTM1 [1]) | lowest phenotypically active concentration (HepG2-ACTB-RAB5A [2]) | lowest phenotypically active concentration (HepG2-GM130-SQSTM1 [3]) | lowest phenotypically active concentration (WPMY1-GM130-SQSTM1 [4])

COc1ccc2c(c[n+](C)c3c4cc5c(cc4ccc23)OCO5)c1OC [Chelerythrine chloride]
9 µM: lowest phenotypically active concentration (WPMY1-TP53BP1-CLTA [5])
inactive: phenotypically active (A549-CANX-COX4) 0 | phenotypically active (A549-GM130-SQSTM1 [6]) 0 | phenotypically active (A549-TUBA1B-RELA) 0 | phenotypically active (HepG2-ACTB-RAB5A [7]) 0 | phenotypically active (HepG2-CANX-COX4) 0 | phenotypically active (HepG2-GM130-SQSTM1 [8]) 0 | phenotypically active (HepG2-TUBA1B-RELA) 0 | phenotypically active (WPMY1-ACTB-RAB5A) 0 | phenotypically active (WPMY1-CANX-COX4) 0 | phenotypically active (WPMY1-GM130-SQSTM1 [9]) 0 | phenotypically active (WPMY1-TUBA1B-RELA) 0
active: phenotypically active (A549-ACTB-RAB5A) 1 | phenotypically active (A549-TP53BP1-CLTA) 1 | phenotypically active (HepG2-TP53BP1-CLTA) 1 | phenotypically active (WPMY1-TP53BP1-CLTA [10]) 1

COc1ccc2c(c1)/C(=C/c1c[nH]cn1)C(=O)N2
1 µM: lowest phenotypically active concentration (A549-GM130-SQSTM1 [1]) | lowest phenotypically active concentration (HepG2-ACTB-RAB5A [2]) | lowest phenotypically active concentration (WPMY1-GM130-SQSTM1 [4]) | lowest phenotypically active concentration (WPMY1-TP53BP1-CLTA [5])
≤ 0.3 µM: lowest phenotypically active concentration (HepG2-GM130-SQSTM1 [3])
active: phenotypically active (A549-ACTB-RAB5A) 1 | phenotypically active (A549-CANX-COX4) 1 | phenotypically active (A549-GM130-SQSTM1 [6]) 1 | phenotypically active (A549-TP53BP1-CLTA) 1 | phenotypically active (A549-TUBA1B-RELA) 1 | phenotypically active (HepG2-ACTB-RAB5A [7]) 1 | phenotypically active (HepG2-CANX-COX4) 1 | phenotypically active (HepG2-GM130-SQSTM1 [8]) 1 | phenotypically active (HepG2-TP53BP1-CLTA) 1 | phenotypically active (HepG2-TUBA1B-RELA) 1 | phenotypically active (WPMY1-ACTB-RAB5A) 1 | phenotypically active (WPMY1-CANX-COX4) 1 | phenotypically active (WPMY1-GM130-SQSTM1 [9]) 1 | phenotypically active (WPMY1-TP53BP1-CLTA [10]) 1 | phenotypically active (WPMY1-TUBA1B-RELA) 1

CC(C)(C)c1cc(C=C(C#N)C#N)cc(C(C)(C)C)c1O [Malonoben]
active: phenotypically active (A549-ACTB-RAB5A) 1 | phenotypically active (A549-CANX-COX4) 1 | phenotypically active (A549-GM130-SQSTM1 [6]) 1 | phenotypically active (A549-TP53BP1-CLTA) 1 | phenotypically active (A549-TUBA1B-RELA) 1 | phenotypically active (HepG2-ACTB-RAB5A [7]) 1 | phenotypically active (HepG2-CANX-COX4) 1 | phenotypically active (HepG2-GM130-SQSTM1 [8]) 1 | phenotypically active (HepG2-TP53BP1-CLTA) 1 | phenotypically active (HepG2-TUBA1B-RELA) 1 | phenotypically active (WPMY1-ACTB-RAB5A) 1 | phenotypically active (WPMY1-CANX-COX4) 1 | phenotypically active (WPMY1-GM130-SQSTM1 [9]) 1 | phenotypically active (WPMY1-TP53BP1-CLTA [10]) 1 | phenotypically active (WPMY1-TUBA1B-RELA) 1
1 µM: lowest phenotypically active concentration (HepG2-ACTB-RAB5A [2]) | lowest phenotypically active concentration (HepG2-GM130-SQSTM1 [3]) | lowest phenotypically active concentration (WPMY1-GM130-SQSTM1 [4]) | lowest phenotypically active concentration (WPMY1-TP53BP1-CLTA [5])
≤ 0.3 µM: lowest phenotypically active concentration (A549-GM130-SQSTM1 [1])

COc1cc2c(c(OC)c1OC)-c1ccc(O)c(=O)cc1[C@@H](N)CC2 [Trimethylcolchicinic acid]
9 µM: lowest phenotypically active concentration (A549-GM130-SQSTM1 [1])
inactive: phenotypically active (HepG2-ACTB-RAB5A [7]) 0 | phenotypically active (HepG2-GM130-SQSTM1 [8]) 0 | phenotypically active (HepG2-TP53BP1-CLTA) 0 | phenotypically active (WPMY1-ACTB-RAB5A) 0 | phenotypically active (WPMY1-CANX-COX4) 0 | phenotypically active (WPMY1-GM130-SQSTM1 [9]) 0 | phenotypically active (WPMY1-TP53BP1-CLTA [10]) 0 | phenotypically active (WPMY1-TUBA1B-RELA) 0
active: phenotypically active (A549-ACTB-RAB5A) 1 | phenotypically active (A549-CANX-COX4) 1 | phenotypically active (A549-GM130-SQSTM1 [6]) 1 | phenotypically active (A549-TP53BP1-CLTA) 1 | phenotypically active (A549-TUBA1B-RELA) 1 | phenotypically active (HepG2-CANX-COX4) 1 | phenotypically active (HepG2-TUBA1B-RELA) 1
